Source: PubChem BioAssay AID504444 (National Center for Advancing Translational Sciences (NCATS), 2011)
Hit rate of the full screen: of about 360,000 compounds, about 7,500 (2.1%) were called active. Another 20% or so got no clear call; they are omitted. Calls follow the shape of the dose curve; as a rule, active = well fitted inhibition curve with a large enough effect; inconclusive = small, poorly fitted or top-dose-only effect, or effect the other way; inactive = flat fitted curve, though single readings scatter. For the sample, actives were picked, then their nearest neighbours and some compounds at random.

test: Nrf2 qHTS screen for inhibitors; conditions: A549 ARE-Fluc reporter, luciferase luminescence, 18-24 h; series mostly up to 46 µM; activity change, negative = inhibition: at the top concentration; also: nearly all actives have a fitted effect of over 60% in size
Summary of the method: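 Nrf2 function is reported as luminescence of an ARE-controlled luciferase in A549 cells. Compounds were tested at several concentrations, and a CellTiter-Fluor read on the same wells flagged cytotoxicity.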
% is scaled to controls: 0 for no effect and ±100 for the full control effect; potency is read from the fitted curve at half-maximal effect.

Compound	activity change, negative = inhibition	Potency
CC1CN(C(=O)N2CCC(C(=O)NCc3cccs3)CC2)c2ccccc2O1 (stereo unspecified)	-14% (inactive)	
O=C(CCS(=O)(=O)c1ccc2c(c1)NC(=O)CO2)Nc1cccc(C(F)(F)F)c1	2.09% (inactive)	
Cc1ccccc1NC(=O)CSC(=O)c1ccccc1	18.1% (inactive)	
COCCN(Cc1ccco1)C(=O)Cn1ncc2c([nH]c3ccccc32)c1=O	-8.84% (inactive)	
COCC(=O)N(C)[C@H]1C[C@H]2c3cc(Oc4ccccc4C)ccc3CCN2C(=O)[C@H]1[C@H](C)O	0.467% (inactive)	
CCCn1c(C)cc(-c2csc(NC(=O)CCc3nc4ccccc4c(=O)[nH]3)n2)c1C	-5.04% (inactive)	
Cc1ccc2[nH]cc(CCNC(=O)C3CCCCC3)c2c1	-15.9% (inactive)	
O=C(NCc1ccccc1)c1cccc(NC(=O)C2CCCCC2)c1	-2.53% (inactive)	
Clc1cccc(N=C2NN=C(c3ccc4c(c3)OCCO4)CS2)c1		5.17 µM (active)
COC(=O)C(C)Sc1nc2c(c(=O)n(C)c(=O)n2C)n1Cc1cccc(C)c1 (stereo unspecified)	-11.1% (inactive)	
COc1ccccc1C(=O)Nc1c(C(=O)N(C)Cc2ccccc2)sc2nc(C)c(Cl)c(C)c12		14.6 µM (active)
CC/C(=C(/c1ccccc1)c1ccc(OCC[N+](C)(C)C)cc1)c1ccccc1	-7.21% (inactive)	
CC(=O)NCc1ccc(-c2csc(NC(=O)CCCc3nc4ccccc4c(=O)[nH]3)n2)cc1	4.73% (inactive)	
O=C(CN1C(=O)NC2(CCCCCCC2)C1=O)NCc1ccc(F)cc1	8.87% (inactive)	
Cc1cccc(N=C2NC(=O)/C(=C/c3cn(C)c4ccccc34)S2)c1		14.6 µM (active)
COc1ccc(C/C(C)=N/NC(=O)c2ccncc2)cc1	9.67% (inactive)	
COc1cc(C(=O)N2CCN(S(=O)(=O)c3ccc(C(C)C)cc3)CC2)ccc1OCC(=O)N1CCOCC1	2.4% (inactive)	
C=CC[C@H](CC(=O)OC(C)(C)C)C(=O)OC[C@H]1CCCN1C(=O)[C@H](CC=C)CC(=O)N(CCO)Cc1ccccc1	6.87% (inactive)	
CC(C)(C)OC(=O)NCCCCCNC(=O)c1[nH]cnc1C(=O)Nc1nccs1	-19.6% (inactive)	
Cc1ccc(NC(=O)c2cccc(S(=O)(=O)N3CCCc4ccccc43)c2)nc1		10.3 µM (active)
CCOC(=O)C1=C(C)N(C[C@@H]2CC[C@@H](Cc3ccc(-c4ccccc4)cc3)O2)C(=O)NC1c1ccc([N+](=O)[O-])cc1 (stereo partly specified)	-22.3% (inactive)	
C/C=C/c1ccc(OCC(=O)NNC(=O)CN(C)S(=O)(=O)c2ccc(C)cc2)c(OC)c1	2.15% (inactive)	
C=Cc1ccc(Cn2c(C(=O)O)c(CNC3CCCC3)c3ccc(C)cc32)cc1	-0.54% (inactive)	
COC(=O)c1c(NC(=O)CSc2nncs2)sc2c1CCCCC2		18.4 µM (active)
Cc1ccc(S(=O)(=O)N2CCCC(C(=O)N3CCN(C)CC3)C2)cc1 (stereo unspecified)	-14.6% (inactive)	
COc1ccc2[nH]c(=S)cc(C)c2c1	0% (inactive)	
